Results from the supplement of paper PMC10849652.
Targets with a hit are over-represented here; the source holds about 7,900 in all. About 0.6% of all pairs of compound and target were hits.

Columns and labels:
Experiment in all cases: log2 fold change, soluble protein after heating vs DMSO (PISA); higher = thermal stabilisation; K562 cells, 10 uM, 30 min; active = over 0.2 and 3.5 SD of the protein, either way, in both replicates (recomputed)
[1] = compound: Cc1ccc(NC(=O)c2ccc(CN3CC[C@H](N(C)C)C3)c(C(F)(F)F)c2)cc1Nc1nccc(-c2cncnc2)n1 [bafetinib]
Method in brief: (§1)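 K562 cells at 2×10^6 cells/mL were treated for 30 min with 10 μM compound, and aliquots were heated for 3 min over 48°C-58°C before pooling. Extraction used PBS with 0.5% NP-40 at 4°C, and soluble protein was the supernatant after 21,000xg for 90 min, measured by TMTpro 16plex LC-MS/MS with channel sums equalised. Thermal stability values, relative to control samples and from duplicates, are log2 fold changes.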

[2] = compound: Cc1cccc(CC(=O)N2CCc3c2ccc(-c2cn(C)c4ncnc(N)c24)c3F)n1
Method in brief: as §1

[3] = compound: Cc1cn(-c2cc(NC(=O)c3ccc(C)c(Nc4nccc(-c5cccnc5)n4)c3)cc(C(F)(F)F)c2)cn1 [nilotinib]
Method in brief: as §1

[4] = compound: Cc1nc(Nc2n[nH]c3c2CN(C(=O)N[C@H](CN(C)C)c2ccccc2)C3(C)C)c2sccc2n1
Method in brief: as §1

[5] = compound: Cc1nc(Nc2ncc(C(=O)Nc3c(C)cccc3Cl)s2)cc(N2CCN(CCO)CC2)n1 [dasatinib]
Method in brief: as §1

[6] = compound: Cc1ncc(-c2ccnc(Nc3ccc(S(C)(=O)=O)cc3)n2)n1C(C)C
Method in brief: as §1

[7] = compound: Cn1cc(-c2ccc3c(c2)CCN3C(=O)Cc2cccc(C(F)(F)F)c2)c2c(N)ncnc21
Method in brief: as §1

[8] = compound: Cn1cc(-c2ccc3nnc(C(F)(F)c4ccc5ncccc5c4)n3n2)cn1
Method in brief: as §1

[9] = compound: Cn1cncc1[C@@](N)(c1ccc(Cl)cc1)c1ccc2c(c1)c(-c1cccc(Cl)c1)cc(=O)n2C [tipifarnib]
Method in brief: as §1

[10] = compound: FC(F)(F)c1ccc(/C=C/c2nc(COc3ccc(CCCCn4ccnn4)cc3)co2)cc1 [mubritinib]
Method in brief: as §1

Measured: log2 fold change

ATP6V0A1 (UniProt Q93050)
inactive: [1] -0.078

AIFM2 (UniProt Q9BRQ8)
inactive: [1] 0.008 | [2] -0.129 | [3] 0.067 | [4] 0.023 | [5] 0.046 | [6] -0.043 | [7] 0.081 | [8] 0.032 | [9] 0.199 | [10] 0.025

ALDH9A1 isoform 3 (UniProt P49189)
inactive: [1] -0.003 | [2] 0.001 | [3] 0.012 | [4] -0.019 | [5] 0.025 | [6] -0.018 | [7] 0.041 | [8] 0.001 | [9] -0.002 | [10] -0.005

ATP6V1H (UniProt Q9UI12)
Chain of UniProt Q9UI12 (Q9UI12 whole entry, looked up): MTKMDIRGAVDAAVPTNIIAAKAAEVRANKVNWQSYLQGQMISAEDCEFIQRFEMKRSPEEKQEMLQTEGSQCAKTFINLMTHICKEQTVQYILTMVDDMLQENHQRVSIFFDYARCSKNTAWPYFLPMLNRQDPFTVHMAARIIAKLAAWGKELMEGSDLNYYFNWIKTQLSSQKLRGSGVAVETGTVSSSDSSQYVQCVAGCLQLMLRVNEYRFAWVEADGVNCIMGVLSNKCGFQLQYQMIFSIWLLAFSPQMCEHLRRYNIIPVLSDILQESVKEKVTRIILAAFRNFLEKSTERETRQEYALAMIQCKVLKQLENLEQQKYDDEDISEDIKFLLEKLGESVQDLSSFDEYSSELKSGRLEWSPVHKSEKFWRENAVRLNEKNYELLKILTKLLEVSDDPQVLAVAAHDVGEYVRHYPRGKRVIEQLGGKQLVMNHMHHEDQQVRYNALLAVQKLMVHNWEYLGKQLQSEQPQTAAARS
inactive: [1] -0.057 | [2] 0.037 | [3] -0.015 | [4] -0.016 | [5] -0.029 | [6] 0.049 | [7] 0.025 | [8] -0.013 | [9] -0.01 | [10] 0.098

ATP5IF1 (UniProt Q9UII2)
Chain of UniProt Q9UII2 (Q9UII2 whole entry, looked up): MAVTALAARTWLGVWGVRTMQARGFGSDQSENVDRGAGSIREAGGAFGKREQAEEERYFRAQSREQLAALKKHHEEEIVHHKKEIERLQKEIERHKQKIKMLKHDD
inactive: [1] -0.039 | [2] -0.101 | [3] -0.038 | [4] 0.005 | [5] 0.055 | [6] -0.042 | [7] -0.002 | [8] 0.094 | [9] 0.059 | [10] 0.033

AGPS (UniProt O00116)
Chain of UniProt O00116 (O00116 whole entry, looked up): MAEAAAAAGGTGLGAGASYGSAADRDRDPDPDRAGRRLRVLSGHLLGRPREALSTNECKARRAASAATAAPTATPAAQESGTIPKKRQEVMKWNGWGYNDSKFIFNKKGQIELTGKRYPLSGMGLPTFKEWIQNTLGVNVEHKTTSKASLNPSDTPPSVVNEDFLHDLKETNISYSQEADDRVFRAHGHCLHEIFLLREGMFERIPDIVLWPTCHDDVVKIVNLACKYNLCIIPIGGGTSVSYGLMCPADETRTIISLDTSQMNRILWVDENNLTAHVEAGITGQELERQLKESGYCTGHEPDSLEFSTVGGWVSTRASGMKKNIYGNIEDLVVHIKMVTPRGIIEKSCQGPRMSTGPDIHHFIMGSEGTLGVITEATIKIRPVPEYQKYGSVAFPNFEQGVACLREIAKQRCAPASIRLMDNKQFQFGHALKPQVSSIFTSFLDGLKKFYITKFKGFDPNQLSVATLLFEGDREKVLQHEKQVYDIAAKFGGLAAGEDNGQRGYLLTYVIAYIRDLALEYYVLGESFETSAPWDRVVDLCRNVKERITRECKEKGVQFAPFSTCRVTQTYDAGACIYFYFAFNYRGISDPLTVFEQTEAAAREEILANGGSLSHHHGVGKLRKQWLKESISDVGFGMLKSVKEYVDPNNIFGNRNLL
inactive: [1] -0.068 | [2] 0.025 | [3] 0.039 | [4] -0.012 | [5] -0.023 | [6] 0.006 | [7] 0.09 | [8] 0.01 | [9] 0.032 | [10] 0.112

ATP6AP1 (UniProt Q15904)
inactive: [1] -0.052 | [2] 0.025 | [3] 0.024 | [4] -0.041 | [5] 0.016 | [6] -0.041 | [7] -0.081 | [8] -0.064 | [9] 0.011 | [10] -0.051

ARF4 (UniProt P18085)
inactive: [1] 0.113 | [2] 0.01 | [3] -0.056 | [4] 0.015 | [5] -0.053 | [6] 0.088 | [7] 0.052 | [8] 0.038 | [9] -0.061 | [10] 0.02

ANXA5 (UniProt P08758)
Chain of UniProt P08758 (P08758 whole entry, looked up): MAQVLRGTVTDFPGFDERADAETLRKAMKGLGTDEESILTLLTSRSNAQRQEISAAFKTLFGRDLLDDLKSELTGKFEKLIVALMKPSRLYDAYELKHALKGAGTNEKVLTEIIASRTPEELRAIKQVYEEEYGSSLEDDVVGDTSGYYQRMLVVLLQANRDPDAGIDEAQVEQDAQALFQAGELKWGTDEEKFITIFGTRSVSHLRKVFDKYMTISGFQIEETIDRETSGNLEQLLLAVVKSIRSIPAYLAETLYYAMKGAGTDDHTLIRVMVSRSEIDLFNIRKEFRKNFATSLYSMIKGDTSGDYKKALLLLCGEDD
inactive: [1] 0.019 | [2] 0.058 | [3] -0.015 | [4] -0.052 | [5] -0.079 | [6] 0.006 | [7] 0.017 | [8] 0.025 | [9] -0.061 | [10] 0.009

ATAD3A isoform 2 (UniProt Q9NVI7)
Chain of UniProt Q9NVI7 (Q9NVI7 whole entry, looked up): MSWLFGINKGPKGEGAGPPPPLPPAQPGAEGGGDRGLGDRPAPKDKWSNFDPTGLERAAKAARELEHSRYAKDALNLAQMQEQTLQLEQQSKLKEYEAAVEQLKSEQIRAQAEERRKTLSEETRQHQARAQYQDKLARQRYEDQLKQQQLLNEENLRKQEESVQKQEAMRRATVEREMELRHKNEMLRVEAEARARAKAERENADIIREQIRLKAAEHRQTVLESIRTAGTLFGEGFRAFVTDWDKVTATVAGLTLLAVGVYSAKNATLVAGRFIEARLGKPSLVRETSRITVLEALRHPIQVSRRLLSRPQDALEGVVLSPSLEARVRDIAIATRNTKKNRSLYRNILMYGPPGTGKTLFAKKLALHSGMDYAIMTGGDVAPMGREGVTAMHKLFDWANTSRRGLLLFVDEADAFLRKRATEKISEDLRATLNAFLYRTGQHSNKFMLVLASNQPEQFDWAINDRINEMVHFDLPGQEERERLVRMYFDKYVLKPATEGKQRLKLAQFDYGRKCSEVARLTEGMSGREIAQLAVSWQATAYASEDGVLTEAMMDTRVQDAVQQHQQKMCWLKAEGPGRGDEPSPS
inactive: [1] -0.104 | [2] 0.035 | [3] -0.141 | [4] -0.053 | [5] -0.094 | [6] 0 | [7] -0.082 | [8] -0.101 | [9] 0.097 | [10] -0.215

ARL2BP (UniProt Q9Y2Y0)
inactive: [1] 0.001 | [2] 0 | [3] -0.078 | [4] -0.086 | [5] -0.069 | [6] -0.103 | [7] 0.125 | [8] 0.011 | [9] -0.091 | [10] -0.027

AURKA (UniProt O14965)
active: [4] 0.699
inactive: [1] 0.103 | [2] -0.113 | [3] -0.001 | [5] 0.365 | [6] 0.47 | [7] 0.073 | [8] -0.016 | [9] -0.054 | [10] -0.078

ADD1 isoform 3 (UniProt P35611)
inactive: [1] -0.018 | [2] 0.068 | [3] 0.014 | [4] -0.02 | [5] 0.041 | [6] -0.093 | [7] 0.009 | [8] 0.014 | [9] 0.015 | [10] 0.033

ATP6V1C1 (UniProt P21283)
inactive: [1] -0.083 | [2] 0.063 | [3] -0.137 | [4] -0.191 | [5] -0.045 | [6] 0.115 | [7] -0.083 | [8] -0.105 | [9] 0.03 | [10] 0.083

BID isoform 2 (UniProt P55957)
inactive: [1] -0.035 | [2] -0.071 | [3] 0.019 | [4] -0.006 | [5] 0.018 | [6] 0.005 | [7] 0.038 | [8] 0.007 | [9] -0.079 | [10] 0.044

ACACB (UniProt O00763)
inactive: [1] 0.145 | [2] -0.021 | [3] -0.109 | [4] -0.251 | [5] -0.03 | [6] -0.026 | [7] -0.09 | [8] -0.059 | [9] -0.14 | [10] -0.147

ALKBH5 (UniProt Q6P6C2)
Chain of UniProt Q6P6C2 (Q6P6C2 whole entry, looked up): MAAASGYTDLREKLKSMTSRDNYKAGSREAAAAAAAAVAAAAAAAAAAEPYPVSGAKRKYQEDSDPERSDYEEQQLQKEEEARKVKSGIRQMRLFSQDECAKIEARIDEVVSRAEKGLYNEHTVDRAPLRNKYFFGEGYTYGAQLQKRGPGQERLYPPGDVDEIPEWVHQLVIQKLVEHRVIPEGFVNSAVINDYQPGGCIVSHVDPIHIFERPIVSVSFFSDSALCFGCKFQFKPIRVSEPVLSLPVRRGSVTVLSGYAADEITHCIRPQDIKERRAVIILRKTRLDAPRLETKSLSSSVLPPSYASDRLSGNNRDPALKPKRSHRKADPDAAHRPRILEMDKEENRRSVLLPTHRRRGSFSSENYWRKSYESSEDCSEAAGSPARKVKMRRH
inactive: [1] 0.038 | [2] -0.15 | [3] 0.018 | [4] -0.025 | [5] 0.014 | [6] 0.011 | [7] -0.042 | [8] 0.011 | [9] 0.077 | [10] -0.019

ADH5 (UniProt P11766)
inactive: [1] -0.009 | [2] 0.006 | [3] -0.013 | [4] 0.023 | [5] 0.036 | [6] 0.013 | [7] 0.021 | [8] -0.006 | [9] -0.029 | [10] 0.028

BLOC1S3 (UniProt Q6QNY0)
Chain of UniProt Q6QNY0 (Q6QNY0 whole entry, looked up): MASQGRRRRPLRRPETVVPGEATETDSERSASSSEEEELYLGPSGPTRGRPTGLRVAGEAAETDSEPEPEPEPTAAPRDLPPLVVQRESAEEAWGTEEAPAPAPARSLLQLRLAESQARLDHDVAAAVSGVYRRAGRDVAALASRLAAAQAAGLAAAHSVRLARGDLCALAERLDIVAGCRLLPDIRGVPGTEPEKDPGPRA
inactive: [1] -0.02 | [2] 0.006 | [3] -0.067 | [4] 0.031 | [5] -0.051 | [6] -0.022 | [7] 0.017 | [8] 0.078 | [9] -0.103 | [10] -0.027

ARFGAP2 (UniProt Q8N6H7)
Chain of UniProt Q8N6H7 (Q8N6H7 whole entry, looked up): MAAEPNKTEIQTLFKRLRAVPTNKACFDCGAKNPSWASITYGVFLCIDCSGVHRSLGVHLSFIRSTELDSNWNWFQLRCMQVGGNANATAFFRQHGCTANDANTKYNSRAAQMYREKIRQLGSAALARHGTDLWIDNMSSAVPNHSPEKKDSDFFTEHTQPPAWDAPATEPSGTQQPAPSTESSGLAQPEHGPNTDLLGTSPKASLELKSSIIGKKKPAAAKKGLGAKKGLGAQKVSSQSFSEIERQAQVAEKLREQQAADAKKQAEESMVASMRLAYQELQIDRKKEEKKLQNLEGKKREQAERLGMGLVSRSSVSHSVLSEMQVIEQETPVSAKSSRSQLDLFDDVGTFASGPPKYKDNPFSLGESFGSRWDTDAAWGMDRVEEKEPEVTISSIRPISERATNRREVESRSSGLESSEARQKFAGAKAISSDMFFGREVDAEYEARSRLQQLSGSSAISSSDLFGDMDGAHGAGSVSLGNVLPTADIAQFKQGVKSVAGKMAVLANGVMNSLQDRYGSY
inactive: [1] -0.006 | [2] -0.008 | [3] -0.045 | [4] -0.063 | [5] -0.096 | [6] 0.035 | [7] -0.024 | [8] -0.024 | [9] -0.059 | [10] 0.041

ARL3 (UniProt P36405)
Chain of UniProt P36405 (P36405 whole entry, looked up): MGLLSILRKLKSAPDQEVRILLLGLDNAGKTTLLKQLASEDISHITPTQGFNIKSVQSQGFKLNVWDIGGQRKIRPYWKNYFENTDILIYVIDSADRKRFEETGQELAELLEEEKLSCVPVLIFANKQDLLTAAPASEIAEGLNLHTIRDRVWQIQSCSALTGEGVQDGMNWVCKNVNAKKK
inactive: [1] -0.024 | [2] -0.029 | [3] 0.011 | [4] 0.006 | [5] 0.001 | [6] -0.003 | [7] 0.022 | [8] -0.018 | [9] -0.034 | [10] 0.029

ACAP2 (UniProt Q15057)
inactive: [1] 0.093 | [2] 0.052 | [3] -0.006 | [4] -0.05 | [5] -0.04 | [6] 0.051 | [7] -0.073 | [8] -0.051 | [9] -0.097 | [10] 0.016

ACSL4 (UniProt O60488)
Chain of UniProt O60488 (O60488 whole entry, looked up): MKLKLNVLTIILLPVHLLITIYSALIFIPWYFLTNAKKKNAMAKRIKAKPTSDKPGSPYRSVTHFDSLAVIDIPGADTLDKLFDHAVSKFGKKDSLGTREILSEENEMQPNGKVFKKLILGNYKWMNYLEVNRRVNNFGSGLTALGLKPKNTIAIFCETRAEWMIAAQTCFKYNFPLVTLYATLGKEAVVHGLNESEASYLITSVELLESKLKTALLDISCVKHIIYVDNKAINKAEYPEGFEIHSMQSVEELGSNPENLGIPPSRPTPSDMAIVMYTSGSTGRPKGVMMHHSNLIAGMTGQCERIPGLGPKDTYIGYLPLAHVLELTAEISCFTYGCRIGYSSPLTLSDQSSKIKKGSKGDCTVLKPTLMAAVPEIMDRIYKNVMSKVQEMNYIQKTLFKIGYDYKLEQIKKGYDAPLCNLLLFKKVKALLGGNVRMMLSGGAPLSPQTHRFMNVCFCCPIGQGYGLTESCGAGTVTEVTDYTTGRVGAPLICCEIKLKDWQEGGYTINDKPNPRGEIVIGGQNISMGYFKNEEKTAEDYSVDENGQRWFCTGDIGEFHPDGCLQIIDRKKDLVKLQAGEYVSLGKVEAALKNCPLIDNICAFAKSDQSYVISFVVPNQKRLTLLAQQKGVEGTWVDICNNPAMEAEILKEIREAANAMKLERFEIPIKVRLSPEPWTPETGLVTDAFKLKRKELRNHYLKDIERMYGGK
inactive: [1] -0.021 | [2] -0.014 | [3] -0.027 | [4] -0.063 | [5] -0.222 | [6] 0.087 | [7] 0.05 | [8] 0.115 | [9] -0.134 | [10] -0.078

BAIAP2 (UniProt Q9UQB8)
inactive: [1] -0.009 | [2] 0.032 | [3] -0.061 | [4] -0.05 | [5] -0.066 | [6] -0.038 | [7] 0.03 | [8] -0.032 | [9] -0.035 | [10] 0.06

AASDH (UniProt Q4L235)
inactive: [1] -0.065 | [2] -0.008 | [3] -0.079 | [4] -0.149 | [5] 0.063 | [6] 0.173 | [7] 0.045 | [8] 0.024 | [9] 0.058 | [10] 0.144

BRIX1 (UniProt Q8TDN6)
inactive: [1] 0.386 | [2] -0.033 | [3] 0.085 | [4] -0.077 | [5] 0.109 | [6] -0.013 | [7] -0.494 | [8] -0.138 | [9] 0.158 | [10] -0.206

ASH2L (UniProt Q9UBL3)
Chain of UniProt Q9UBL3 (Q9UBL3 whole entry, looked up): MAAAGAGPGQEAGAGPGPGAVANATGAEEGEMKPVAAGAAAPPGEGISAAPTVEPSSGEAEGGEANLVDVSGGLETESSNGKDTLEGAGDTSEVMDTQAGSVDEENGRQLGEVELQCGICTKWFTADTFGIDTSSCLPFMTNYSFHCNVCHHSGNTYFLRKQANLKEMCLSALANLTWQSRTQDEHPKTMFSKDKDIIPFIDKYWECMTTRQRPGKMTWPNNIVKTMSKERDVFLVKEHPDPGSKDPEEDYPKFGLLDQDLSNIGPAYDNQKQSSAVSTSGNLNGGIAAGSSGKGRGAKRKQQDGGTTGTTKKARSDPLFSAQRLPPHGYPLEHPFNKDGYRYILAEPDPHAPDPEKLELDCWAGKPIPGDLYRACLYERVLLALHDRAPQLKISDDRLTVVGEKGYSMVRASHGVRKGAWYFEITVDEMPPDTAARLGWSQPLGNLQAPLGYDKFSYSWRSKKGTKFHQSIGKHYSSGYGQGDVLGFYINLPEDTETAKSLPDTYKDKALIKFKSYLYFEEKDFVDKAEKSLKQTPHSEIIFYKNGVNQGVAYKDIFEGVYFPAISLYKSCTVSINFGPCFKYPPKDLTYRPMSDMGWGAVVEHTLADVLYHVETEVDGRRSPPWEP
inactive: [1] 0 | [2] -0.013 | [3] -0.008 | [4] -0.041 | [5] -0.004 | [6] 0.013 | [7] -0.07 | [8] -0.017 | [9] -0.041 | [10] -0.023

ANK2 (UniProt Q01484)
inactive: [1] -0.281 | [2] -0.034 | [3] -0.265 | [4] 0.041 | [5] -0.277 | [6] -0.042 | [7] 0.012 | [8] 0.01 | [9] 0.034 | [10] -0.141
